Laboratory results published in PubChem BioAssay AID1347426 (Functional Genomics Laboratory (NCATS/FGL), 2020).
Out of some 31,000 sequences screened, about 1,400 (4.5%) were called active. The sample as a whole holds a higher share of actives than the screen did. Unmarked numbers belong to inactive results.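 How the source made its calls: active means median seed-adjusted z-score above 1 or below -1; inactive means the rest.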

Experiment: Novel Modifiers of Survival Motor Neuron (SMN) Protein: Gene Identification via Genome-wide siRNA Screen;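 further: luminescence tracks full-length SMN protein made from the SMN2 reporter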
Conditions: HEK293T SMN2-luciferase reporter, siRNA knockdown, 72 h; actives lie on both sides
Outline: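 Luciferase signal, proportional to full-length SMN made from an SMN2 cDNA reporter in stable HEK293T cells, was read 72 h after siRNA reverse transfection. Values were expressed as MAD scores after non-targeting-control normalization and log10 conversion; seed analysis flagged off-targets.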

| Sequence | median seed-adjusted z-score |
| --- | --- |
| CUUUCCGUGUGAAAUCAAATT against ZNF761 | 0.291 |
| GCCGCCAAGUAAAGCCUUATT against HSPB1 | 0.693 |
| CCCUUUUCUUUAUCCCUGATT against IL9R | -1.33 (active) |
| AAAUCCCUUUGACACCUUUTT against DNAJB1 | 0.466 |
| UGCUGAGGGUGUUCCCAGATT against GABRR2 | 0 |
| GAGGAACAGGAAUAACAUUTT against GCG | -1.18 (active) |
| GUAUUUCGAGUAAGUCUAATT against TTPA | -0.208 |
| CAAGCUGUCUAAGUCCAAATT against NOVA1 | -0.486 |
| CCUAUGGACUGAACAGGGATT against ZDHHC3 | 0.229 |
| GAACAACUCUUGUGAGAUUTT against STC2 | -0.00039 |
| UGAACGCAGUCAUCCGGAATT against MAPK15 | 0.0724 |
| CCAUUAUCGCUGUCUUCUATT against CXCR7 | -0.511 |
| CACCCAUGCUGACAGUGAATT against HLA-DMA | -0.00543 |
| GACCGACUGCAGAACAAUATT against PDE6B | -0.336 |
| GGACGACUGCAGCAAGUUUTT against ATP2A3 | -0.28 |
| GCAACGAGUUCAACCUGGATT against RAB11B | -0.857 |
| GAUUUUCACUUGCAACUCATT against PDP2 | -0.0726 |
| CCCUAUCAGUCCAAUGGAATT against PRDM4 | 0.0804 |
| GGUUUCAACUGGACUUCUATT against MFSD5 | 0.205 |
| GACUUGAGCUAAAUGGUCATT against SIAH1 | 1.5 (active) |
| GCUGAAGGCUUAUGAGUAUTT against KCNV2 | -1.13 (active) |
| GGUUUGUGGUGGAAGAUUATT against PLCD3 | 0.228 |

| Sequence | median seed-adjusted z-score |
| --- | --- |
| GGCGAGGCUUUAUAGUUGATT against ZNF589 | -0.0897 |
| CGCUAAAGCUGCACACUGATT against TRAF3 | 0.731 |
| GGAGUACCGGCUAACAAUATT against MORC4 | 0.13 |
| GGAACGAAGAGAACUAGAATT against OFD1 | 0 |
| GGCUGUUGGUAACCUGAGATT against TF | 0.192 |
| GUAUAGAUCUCUAUUUCUATT against COPZ1 | -1.02 (active) |
| GCUUCAUGACAUCCGCAAATT against CTSL3 | 1.07 (active) |
| GCAUGAAUGCAACCUGAUUTT against DDX55 | 0.507 |
| GGCUUUCAUUGAGCAGGAATT against ATP6V1E2 | -0.162 |
| GCUUCUUCGAGAAACAGAATT against RBMY1F | 0.2 |
| CAACGGAAGUGCUACUACUTT against FCER2 | -1.75 (active) |
| CACUCGUUCCGGUUCCUUUTT against ZNF439 | -0.26 |
| CCGCCUUUCAAGAACGUAATT against IARS | -0.198 |
| GGCACUAUUUCCAAUGGAATT against ADAMTS12 | -0.0721 |
| GCUUUACAACAAUCACAUATT against AMIGO2 | -0.258 |
| GGAGUUACUCCAUUAACUATT against JARID1C | 0.372 |
| UCCAGCAAGUGGCCAAGAATT against DUPD1 | -0.406 |
| CUGUUUAGCUUCAUGCAAATT against ARID3C | -1.32 (active) |
| GGACAUCUAUGUUAUAUGUTT against TRIM65 | -0.599 |
| CGAUUAUUGUGAGCCUAAUTT against JAG1 | -0.32 |
| CCACCGACGACAAUCUGUATT against ATP4A | 0 |
| CGAAUGACAAGUGAUCUAATT against MDH1B | -1.13 (active) |

| Sequence | median seed-adjusted z-score |
| --- | --- |
| GGAUCGGGUGUAUCAACAATT against SRP54 | 0.203 |
| GCCCUCUGUUGGAUAUCUATT against AZIN1 | -1.14 (active) |
| AACUGAACAUAGCAGAAUUTT against ZNF85 | -1.01 (active) |
| GUUUCAUCUGGGUUCGCUATT against SF3B3 | -2.53 (active) |
| GGGCCGCUUUAGAAAGGUATT against SNX1 | 0.0261 |
| GGAGUUCAUCAAUAUGAAUTT against MLF1 | 0.258 |
| GGAGGAUCGUUUAGACAGATT against TCF12 | -0.16 |
| GCAUCUCUAUUGUAGCCCUTT against GHRHR | 0 |
| GAUCUUCGGUGAAUCAGAATT against MRC2 | -1.34 (active) |
| AAGACUCACUUGUUCAACATT against ZNF772 | 0.817 |
| GGAUAUCAAUUAUUACGCUTT against LIFR | 0.031 |
| GCAUUUCGCCUGACCAUUATT against SENP1 | 0.625 |
| GCAACGUGUUGAUGAUGCATT against ADAD1 | -0.0795 |
| GGUCCGAUGUUACGUCUAATT against TIGD4 | -0.553 |
| GUGUAGCACUGACCAAGAATT against RCAN3 | 0.544 |
| GUACGUCCAUUAUGGAGAATT against GPR82 | -0.83 |
| CAGAUACUUUAGGACUCAATT against UGT2B4 | 0.0707 |
| GUUCCUCACUUAUCGCUAUTT against ADAMTSL3 | -0.0419 |
| CAUUGUAGAUUACUCAGAATT against RHOT1 | -0.189 |
| GCGAGUAGAUAAUAUCGAATT against MAP3K5 | -0.285 |
| GGGUGGAGGUGUACUAUGATT against LOXL2 | 0.177 |
| GCUCGUUGGGACCAACUAATT against DYNC2H1 | -0.613 |

| Sequence | median seed-adjusted z-score |
| --- | --- |
| UCUUCGAGCAAGAAACUAATT against CD9 | -1.02 (active) |
| CUCUCUCUGCAACACCUUUTT against SLC39A3 | 0.0298 |
| GAUAGUGACAGGUUAAUGATT against TIGD6 | -0.443 |
| GCUCAUCGUGGGUCUCCUATT against POR | 0.189 |
| GGAGAUACCUGGUCUCUUUTT against ADAM21 | 0 |
| GCAGUUGUCCAGUUACGAATT against RAD50 | 0.266 |
| GCACAGAUAUCCUCGUGUATT against ARL11 | 1 (active) |
| CGCUGAUUUUCGAGUGUAATT against EHMT2 | 0.295 |
| GCUUUGUGAACGACAAUUATT against RABGGTB | -0.856 |
| CUAUAGAUGUGAUCAGUGUTT against ZNF32 | 0.034 |
| CAAAACUAGUAAUCCUUAUTT against CDK8 | -1.47 (active) |
| AGAAGACCCGUAGACUGAATT against NEUROG2 | -0.366 |
| GCAUCACCUUCUUUCGGAUTT against UNC13A | -2.1 (active) |
| GCAUUUCUUGGGUUGGUGATT against GABPA | 1.43 (active) |
| GAUCGAAUCUUUAAGGUCUTT against EIF2C1 | 0.215 |
| GAUACUACCCUGAUCAUAUTT against TMTC3 | 0.266 |
| GCAGAGCGGAAGUAAGGAUTT against AFMID | -0.515 |
| GCAACUUGUGAAUCUAGGATT against VCAM1 | 0.19 |
| CUGUCCAUCUGGGUCGUGATT against SLC30A2 | -0.402 |
| GCAAUCGGGUGGUAUCAUATT against COPS5 | -0.124 |
| CUGCAGUUCUUAAUACGAATT against PSMD1 | -1.61 (active) |
| GGUGUUUGAUUGUGAGAAUTT against UBE2G1 | 0.174 |

| Sequence | median seed-adjusted z-score |
| --- | --- |
| GGUCUGGAGAAGGUGCAUATT against ANGPTL4 | 1.37 (active) |
| CGAGACGUAUUAUAUCUUUTT against COL4A3BP | 0.0391 |
| GCUCGUAGUUGGGAUAACATT against FRAP1 | -1.02 (active) |
| GCAAUAUGUUUAUCCAUAATT against CSE1L | 0.425 |
| GCAAGGCAGCUGUUCUGAATT against PGLS | 0.188 |
| CCGUGUCUUCAGGAACGAATT against CYB561 | 0 |
| CACUAUUGCAUGUAUCGAATT against ARHGAP10 | -0.458 |
| CAUUGGGCCUAGAAAUUCATT against CNKSR1 | 0.217 |
| GAGUAUUCUGAGUACAUGATT against ZFP42 | -0.537 |
| CCAAUAUUCGACUUGCGUATT against XPO1 | 1.12 (active) |
| AGUACGAUCUUGACUUCAATT against ENO3 | -0.142 |
| GUGCAUCUCUUGACAAUUUTT against LIPI | 0.65 |
| GGUCAUAGCCUACUGUCUATT against SLC32A1 | -0.251 |
| CUACUUUUAUCUUGCAUAATT against ZNF264 | 0.617 |
| GAAUUGCUCCACCAGAUAATT against NAALAD2 | -0.00068 |
| GGAAUGUGCUGGUCGGAGATT against TIE1 | 0.0629 |
| GAAUGGAGGUCAACUAUAUTT against UBE2E2 | -1.77 (active) |
| GGCUCUUACAAGUCCUUAUTT against CHRM2 | 0.053 |
| GUCCCGCAGAUUCAACAAATT against SSBP3 | 0.00592 |
| GGCCGCUGCUUGUUUGUCATT against SLC13A3 | 0.0434 |
| GAAAUAUACUUCAGAUUCATT against SP2 | -0.617 |
